In PubChem BioAssay:
The source made the active and inactive calls.

Legend:
[1] = optical density shifts of acrAB sulA E. coli – strain DRC41, OD650, 48 h, E. coli filamentation inducer project, primary screen (AID 1152); conditions: higher = more signal, called active from +8 up or from −8 down;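 note: E. coli MC1000 strain DRC41 lacking acrAB efflux pump and sulA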
[2] = probe aLefty1 binding on compound microarray – biochemical, small-molecule microarray, 635/667 nm fluorescence, primary screen (AID 1153); conditions: higher = more signal;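 note: score merges spot fluorescence with signal-to-noise ratio from the scanned slide images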
[3] = plasmodial surface anion channel blockers, osmotic lysis – cell-based, P. falciparum Indochina, OD700, 1 h, primary screen (AID 1154); conditions: P. falciparum Indochina infected RBC osmotic lysis, higher = more signal, called active from +8 up or from −8 down
[4] = plasmodial surface anion channel blockers, osmotic lysis – cell-based, P. falciparum Indochina, OD700, 2 h, primary screen (AID 1155);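 note: lysis reports solute entry through the parasite surface anion channel PSAC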; conditions: P. falciparum Indochina infected erythrocytes, higher = more signal, called active from +8 up or from −8 down
[5] = changes in parasitized red cell lysis, either direction – P. falciparum Indochina, OD700, 3 h, PSAC antagonist project, primary screen (AID 1156); conditions: P. falciparum-infected erythrocytes, osmotic lysis, higher = more signal, called active from +8 up or from −8 down
[6] = plasmodial surface anion channel blockers, osmotic lysis – cell-based, P. falciparum Indochina, OD700, 18 h, primary screen (AID 1157); conditions: P. falciparum Indochina infected erythrocytes, osmotic lysis OD700, 18 h; higher = more signal, called active from +8 up or from −8 down
[7] = S6 kinase pathway phospho-S6 level changes – cell-based, A549, cytoblot, luminescence, serum-stimulated, primary screen (AID 1158); conditions: 5 h, higher = more signal;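 note: serum-stimulated A549 lung adenocarcinoma cells; signal is phosphorylated S6 detected by cytoblot immunostaining with HRP secondary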
[8] = target: NADPH oxidase 2 (Homo sapiens) (UniProt P04839); assay: compounds shifting NOX2 Amplex Red fluorescence – cell-based, HEK293-NOX2, PMA-stimulated, NOX inhibitor project, primary screen (AID 1159); conditions: 45 min, higher = more signal, called active from +8 up or from −8 down; note: test concentration not given here
Chain of NADPH oxidase 2 (Homo sapiens) (P04839 whole entry, looked up): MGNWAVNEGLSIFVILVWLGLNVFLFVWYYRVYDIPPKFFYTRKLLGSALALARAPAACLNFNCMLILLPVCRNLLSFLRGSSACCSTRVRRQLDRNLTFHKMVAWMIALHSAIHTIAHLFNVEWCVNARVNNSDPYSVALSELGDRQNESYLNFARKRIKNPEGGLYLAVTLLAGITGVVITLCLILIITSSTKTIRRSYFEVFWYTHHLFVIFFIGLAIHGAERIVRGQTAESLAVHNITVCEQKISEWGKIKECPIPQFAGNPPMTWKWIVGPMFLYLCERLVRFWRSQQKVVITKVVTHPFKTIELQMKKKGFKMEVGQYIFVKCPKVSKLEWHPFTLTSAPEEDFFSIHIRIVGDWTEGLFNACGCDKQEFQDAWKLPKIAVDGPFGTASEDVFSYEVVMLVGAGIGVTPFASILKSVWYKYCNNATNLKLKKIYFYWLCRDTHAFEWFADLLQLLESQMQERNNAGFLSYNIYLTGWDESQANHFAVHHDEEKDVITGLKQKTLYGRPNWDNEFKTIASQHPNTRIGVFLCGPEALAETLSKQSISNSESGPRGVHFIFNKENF

[9] = target: NADPH oxidase 4 (Homo sapiens) (UniProt Q9NPH5); assay: compounds shifting NOX4 Amplex Red fluorescence – cell-based, HEK293-NOX4, tetracycline-induced, NOX inhibitor project, primary screen (AID 1160); conditions: HEK293-NOX4, Amplex Red H2O2 fluorescence, 45 min; higher = more signal, called active from +8 up or from −8 down
Chain of NADPH oxidase 4 (Homo sapiens) (Q9NPH5 whole entry, looked up): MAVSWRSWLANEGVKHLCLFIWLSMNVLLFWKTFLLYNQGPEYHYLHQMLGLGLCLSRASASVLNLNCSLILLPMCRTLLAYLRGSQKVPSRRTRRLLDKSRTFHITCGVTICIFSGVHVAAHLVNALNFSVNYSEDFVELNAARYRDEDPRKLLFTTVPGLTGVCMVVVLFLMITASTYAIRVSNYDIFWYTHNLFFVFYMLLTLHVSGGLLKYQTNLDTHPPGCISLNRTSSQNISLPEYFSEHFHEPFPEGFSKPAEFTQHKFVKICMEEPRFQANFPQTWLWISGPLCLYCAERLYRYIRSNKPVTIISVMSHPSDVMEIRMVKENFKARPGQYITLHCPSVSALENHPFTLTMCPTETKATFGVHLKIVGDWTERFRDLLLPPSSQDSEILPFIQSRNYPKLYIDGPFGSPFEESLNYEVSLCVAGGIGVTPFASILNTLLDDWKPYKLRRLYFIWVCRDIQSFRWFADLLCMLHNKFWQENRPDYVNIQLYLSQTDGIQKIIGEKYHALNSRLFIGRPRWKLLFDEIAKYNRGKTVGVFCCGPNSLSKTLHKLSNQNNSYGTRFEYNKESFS

[10] = target: NADPH oxidase 5 (Homo sapiens) (UniProt Q96PH1); assay: compounds shifting NOX5 Amplex Red fluorescence – cell-based, HEK293-NOX5, NOX inhibitor project, primary screen (AID 1161); conditions: HEK293-NOX5, ionomycin, 45 min, higher = more signal
Chain of NADPH oxidase 5 (Homo sapiens) (Q96PH1 whole entry, looked up): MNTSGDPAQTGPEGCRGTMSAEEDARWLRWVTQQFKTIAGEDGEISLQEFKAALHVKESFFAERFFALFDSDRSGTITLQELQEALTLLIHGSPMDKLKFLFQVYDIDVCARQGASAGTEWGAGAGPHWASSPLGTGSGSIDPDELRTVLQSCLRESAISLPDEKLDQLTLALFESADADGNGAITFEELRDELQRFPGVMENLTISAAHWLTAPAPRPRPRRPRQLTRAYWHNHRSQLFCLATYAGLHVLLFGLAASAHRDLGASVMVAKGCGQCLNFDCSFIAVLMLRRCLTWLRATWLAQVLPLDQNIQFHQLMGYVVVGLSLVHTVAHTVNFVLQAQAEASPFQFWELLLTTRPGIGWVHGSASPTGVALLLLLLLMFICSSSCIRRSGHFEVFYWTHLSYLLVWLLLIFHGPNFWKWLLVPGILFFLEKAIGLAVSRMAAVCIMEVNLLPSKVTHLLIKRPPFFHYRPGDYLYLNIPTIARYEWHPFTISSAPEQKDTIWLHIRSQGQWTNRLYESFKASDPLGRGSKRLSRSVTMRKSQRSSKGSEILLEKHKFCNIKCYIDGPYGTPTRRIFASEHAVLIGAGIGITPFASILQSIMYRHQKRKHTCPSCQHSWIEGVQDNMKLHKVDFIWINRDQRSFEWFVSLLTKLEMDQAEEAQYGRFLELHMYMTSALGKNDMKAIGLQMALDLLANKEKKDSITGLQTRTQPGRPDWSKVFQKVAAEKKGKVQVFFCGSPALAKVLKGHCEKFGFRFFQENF

Row | Structure (SMILES) | z-score [1] | composite z-score [2] | z-score [3] | z-score [4] | z-score [5] | z-score [6] | z-score [7] | z-score [8] | z-score [9] | z-score [10]
1 | COC(=O)[C@@]1(Cc2ccc(OC)cc2)[C@H]2c3cc(C(=O)N4CCCC4)n(CCF)c3C[C@H]2CN1C(=O)c1ccccc1 | -1.28 (inactive) | 2.49 | 10.4 (active) | 1.42 (inactive) | 2.39 (inactive) | 1.13 (inactive) | 0.181 | -0.201 (inactive) | -2.52 (inactive) | -3.65
2 | CCCC=C(CCC)[C@@H](NC(=O)Cc1ccccc1)c1ccc(C(=O)OC)cc1 | -1.45 (inactive) | 1.47 | 1.19 (inactive) | 0.194 (inactive) | -0.0448 (inactive) | 0.25 (inactive) | -0.504 | -0.458 (inactive) | 0.261 (inactive) | 1.89
3 | C=CC[C@@]1(C(=O)NCC(O)CO)N=C(c2ccc(OCCCO)cc2)O[C@@H]1c1ccccc1 (stereo not given in full) | 0.529 (inactive) | 0.366 | 22.6 (active) | 4.36 (inactive) | 1.12 (inactive) | 0.394 (inactive) | -0.0453 | 0.325 (inactive) | 1.02 (inactive) | 1.69
4 | COC(=O)[C@@]1(Cc2ccccc2)[C@H]2c3cc(C(=O)N4CCCC4)n(Cc4ccc(OC(F)(F)F)cc4)c3C[C@H]2CN1C(=O)c1ccccc1 | -2.11 (inactive) | 0.592 | 3.6 (inactive) | 1.2 (inactive) | 1.01 (inactive) | 1.35 (inactive) | -0.366 | 0.828 (inactive) | 1.34 (inactive) | 0.914
5 | C[C@@]1([C@@H](NC(=O)c2cccs2)c2ccc(-c3ccccc3)cc2)C[C@H]1C1CCCCC1 | -1.79 (inactive) | 0.371 | 1.41 (inactive) | -0.427 (inactive) | 1.13 (inactive) | -1.34 (inactive) | 2.17 | -4.07 (inactive) | -4.4 (inactive) | -1.59
6 | N#Cc1ccc(NN2C(C(O)c3ccco3)C=CC3C(=O)N(c4ccccc4)C(=O)C32)cc1 (stereo not given) | -4.51 (inactive) | 0.135 | 7.71 (inactive) | 1.67 (inactive) | 1.12 (inactive) | 0.826 (inactive) | -0.555 | -0.911 (inactive) | -4.51 (inactive) | -2.69
7 | CCCCC(O)C1C=CC2C(=O)N(Cc3ccccc3)C(=O)C2N1n1cnnc1 (stereo not given) | -1.18 (inactive) | 0.574 | 0.706 (inactive) | -1.16 (inactive) | 0.662 (inactive) | -1.85 (inactive) | 1.99 | -3.33 (inactive) | -2.04 (inactive) | -3.3
8 | [N-]=[N+]=NCc1ccccc1C[C@]1(C(=O)NCCN2CCOCC2)COC(c2ccc(OCCCO)cc2)=N1 | 0.581 (inactive) | 0.265 | 23.9 (active) | 10.2 (active) | 3.35 (inactive) | 2.09 (inactive) | 0.132 | -0.379 (inactive) | 0.846 (inactive) | 0.109
9 | CCC[C@@H]1C[C@@]1(CCC)[C@@H](NC(=O)c1cccs1)c1ccc(Cl)cc1 | -0.26 (inactive) | 0.0319 | -0.119 (inactive) | -0.639 (inactive) | 0.307 (inactive) | 0.0519 (inactive) | -0.392 | -1.47 (inactive) | -0.556 (inactive) | 0.684
10 | O=C1O[C@H](c2ccccc2)[C@H](c2ccccc2)N2[C@H]1[C@@H](C(=O)N1CCN(c3ncccn3)CC1)[C@]1(C(=O)Nc3ccc(C#CCCO)cc31)[C@H]2c1ccccc1OCCO | 0.313 (inactive) | -0.012 | 2.7 (inactive) | 1.55 (inactive) | 0.561 (inactive) | 0.657 (inactive) | -0.673 | 1.45 (inactive) | 0.492 (inactive) | 0.333
11 | COc1cccc(C)c1NC(=O)O[C@H]1[C@H](OC(=O)Nc2ccccc2)[C@H](OC(=O)Nc2ccccc2)[C@@H](OC)O[C@@H]1CO | -1.05 (inactive) | 0.211 | 7.38 (inactive) | 1.34 (inactive) | -0.446 (inactive) | 0.89 (inactive) | -0.26 | 0.0936 (inactive) | -0.91 (inactive) | -0.89
12 | COC(=O)C(CC#Cc1ccc2c(c1)[C@]1(C(=O)N2)[C@H](C(=O)N2CCc3cc(OC)c(OC)cc3C2)[C@H]2C(=O)O[C@H](c3ccccc3)[C@H](c3ccccc3)N2[C@@H]1c1ccc(OCCO)cc1)C(=O)OC | 0.408 (inactive) | 0.546 | 6.17 (inactive) | 2.37 (inactive) | 1.15 (inactive) | 1.28 (inactive) | 0.237 | 1.26 (inactive) | 0.487 (inactive) | 1.32
13 | CCCN1C(=O)[C@@H]2Cc3c([nH]c4ccccc34)[C@@H](c3cccc(O)c3)N2C1=O | -0.524 (inactive) | 0.0742 | -0.578 (inactive) | -0.108 (inactive) | -0.539 (inactive) | -0.114 (inactive) | 0.257 | -0.904 (inactive) | -1.02 (inactive) | -0.413
14 | C=CC[C@]1(C(=O)NCC(O)CO)N=C(c2ccc(OCCCO)cc2)O[C@H]1c1ccccc1N=[N+]=[N-] (stereo not given in full) | 0.33 (inactive) | 0.658 | 34.3 (active) | 30.5 (active) | 2 (inactive) | 7.28 (inactive) | -0.33 | -0.357 (inactive) | 1.74 (inactive) | 0.781
15 | O=C1NC(=O)C2C1C=CC(C(O)c1ccc(-c3ccccc3)s1)N2Nc1ccccn1 (stereo not given) | -0.513 (inactive) | 0.114 | 2.41 (inactive) | 1.14 (inactive) | 0.216 (inactive) | 1.02 (inactive) | -0.697 | -1.09 (inactive) | -2.3 (inactive) | -1.44
16 | NC(=O)NCC#Cc1ccc2c(c1)[C@]1(C(=O)N2)[C@H](c2ccc(OCCO)cc2)N2[C@H](c3ccccc3)[C@H](c3ccccc3)OC(=O)[C@H]2[C@@H]1C(=O)N1CCN(c2ncccn2)CC1 | 0.811 (inactive) | 0.538 | 3.03 (inactive) | 1.1 (inactive) | 0.454 (inactive) | 0.516 (inactive) | 0.0981 | 1.75 (inactive) | 1.48 (inactive) | 0.41
17 | COc1cc2c(cc1OC)CN(C(=O)[C@@H]1[C@H]3C(=O)O[C@H](c4ccccc4)[C@H](c4ccccc4)N3[C@H](c3ccc(OCCO)cc3)[C@@]13C(=O)Nc1ccc(C#CCCO)cc13)CC2 | 2.02 (inactive) | 0.273 | 2.85 (inactive) | 0.0851 (inactive) | 0.464 (inactive) | -1.1 (inactive) | 1.71 | -0.303 (inactive) | -0.458 (inactive) | -4.23
18 | CC(C)C[C@@H]1NC(=O)[C@@]23C(=O)N[C@@H](Cc4ccccc4)C2[C@H](C)[C@@]2(C)O[C@H]2C3/C=C/C/C=C\CNC(=O)[C@@H]2CCCN2C1=O (stereo not given in full) | -0.797 (inactive) | -0.234 | 0.918 (inactive) | 0.182 (inactive) | -0.551 (inactive) | 0.01 (inactive) | 0.226 | 0.593 (inactive) | 1.14 (inactive) | 0.579
19 | CC1C=C(CCCO)C=C(C(=O)OCCS(C)(=O)=O)C(C(=O)OCCS(C)(=O)=O)=CN1Cc1cccc(OC(F)(F)F)c1 (stereo not given) | -0.311 (inactive) | 0.304 | 1.81 (inactive) | 0.45 (inactive) | 0.714 (inactive) | 0.283 (inactive) | 0.402 | -1.97 (inactive) | -0.729 (inactive) | -1.67
20 | COC(=O)C(CC#Cc1ccc2c(c1)[C@]1(C(=O)N2)[C@H](c2ccc(OCCO)cc2)N2[C@H](c3ccccc3)[C@H](c3ccccc3)OC(=O)[C@H]2[C@@H]1C(=O)O)C(=O)OC | 1.55 (inactive) | 0.685 | 4.99 (inactive) | 0.441 (inactive) | 1.17 (inactive) | -0.121 (inactive) | 0.641 | 1.18 (inactive) | 0.0107 (inactive) | 0.918
21 | COCCOC(=O)N1C(=O)[C@@]2(c3cc(C#Cc4ccc(OC)cc4)ccc31)[C@H](C(N)=O)[C@H]1C(=O)O[C@H](c3ccccc3)[C@H](c3ccccc3)N1[C@@H]2c1ccc(OCCO)cc1 | 0.79 (inactive) | 1.45 | 21.2 (active) | 5.69 (inactive) | 1.75 (inactive) | 1.95 (inactive) | -0.0813 | 0.933 (inactive) | -0.164 (inactive) | 1.86
22 | CC(C)C(CO)N1C(=O)[C@@H]2[C@H]3C(=O)OCC=C[C@H]3OC23C=CCN(Cn2nnc4ccccc42)C(=O)[C@@H]13 (stereo not given in full) | 0.197 (inactive) | -0.228 | 0.766 (inactive) | 0.123 (inactive) | 0.393 (inactive) | 0.0882 (inactive) | 0.234 | 0.699 (inactive) | 0.247 (inactive) | 0.94
23 | C=C[C@@H](O)[C@H]1CC(c2ccccc2)=NO1 | 1.07 (inactive) | 0.0557 | 16 (active) | 1.82 (inactive) | -0.112 (inactive) | 0.477 (inactive) | -0.194 | -0.671 (inactive) | -0.0807 (inactive) | 0.344
24 | O=C1C[C@@](C(=O)O)(c2ccc([N+](=O)[O-])cc2)[C@@H](c2ccc(CO)cc2)N1CC12CC3CC(CC(C3)C1)C2 | -0.146 (inactive) | 0.0041 | 6.47 (inactive) | 0.964 (inactive) | 2.67 (inactive) | 0.279 (inactive) | 0.469 | -0.545 (inactive) | -2.72 (inactive) | -1.01
25 | COc1ccc([Si](C)(C)[C@H]2[C@H](CC(=O)N3CCC[C@H]3CO)O[C@@]3(C(=O)N(Cc4ccc(N5C(=O)c6cccc7cccc5c67)cc4)c4ccccc43)[C@@H]2C)cc1 | -0.0217 (inactive) | 0.0903 | 6.9 (inactive) | 1.31 (inactive) | 1.72 (inactive) | 0.771 (inactive) | 0.298 | 1.86 (inactive) | 1.19 (inactive) | 2.62
26 | CC(C)CNC(=O)[C@@]1(C)c2ccccc2C(=O)N(Cc2ccccc2)[C@H]1c1ccc(CO)cc1 | -0.743 (inactive) | -0.16 | 3.11 (inactive) | 0.122 (inactive) | 0.709 (inactive) | 0.0589 (inactive) | 0.11 | -0.912 (inactive) | 0.0265 (inactive) | -1.13
